The supplement of paper PMC3334620
The full ranking holds about 33,000 sequences; the median of “E-score (-0.5 to 0.5)” is about -0.0034, and the highest 2% start at about 0.25. The sample as a whole holds a higher share of the highest values than the screen did.

molecular target: T1, Yap3 (UniProt P38749); experiment: PBM E-score (8-mer binding enrichment) (E-score (-0.5 to 0.5)); higher = stronger / more preferred TF binding; settings: protein concentration: 100 nM; construct: GST-full length
T1 sequence: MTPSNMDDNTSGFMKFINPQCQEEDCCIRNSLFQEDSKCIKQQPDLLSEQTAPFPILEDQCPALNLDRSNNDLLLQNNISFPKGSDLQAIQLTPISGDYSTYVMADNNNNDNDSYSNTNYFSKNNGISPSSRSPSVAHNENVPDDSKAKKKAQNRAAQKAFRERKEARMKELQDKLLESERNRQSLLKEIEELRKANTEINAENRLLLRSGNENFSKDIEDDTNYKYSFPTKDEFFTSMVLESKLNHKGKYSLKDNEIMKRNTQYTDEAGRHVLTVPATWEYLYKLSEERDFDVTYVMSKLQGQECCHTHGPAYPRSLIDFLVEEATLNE
Summary of the method: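 Masliner-normalised scans of fluorescent anti-GST signal were the basis for scoring. That signal came from GST-tagged yeast transcription factors applied at about 100-200 nM to double-stranded universal all-10-mer Agilent arrays on fresh or once-stripped slides. Each ungapped eight-base word, pooled with its reverse complement, received an E-score from the Universal PBM Analysis Suite.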

Row | Sequence | PBM E-score
1 | AATGGTCA | 0.26
2 | ACCAAGAC | 0.175
3 | CGCGTCGA | 0.0342
4 | ACTACCTG | 0.0736
5 | GATAAAAA | 0.192
6 | GCGGCTCA | 0.0715
7 | ACTTTACA | 0.052
8 | TATTCACA | 0.27
9 | GATATGGA | 0.263
10 | AACAATTC | 0.106
11 | GTCGCACA | -0.0581
12 | GATATTAC | 0.371
13 | TAACATAA | 0.337
14 | CCGCGAGG | -0.0632
15 | AATTATAG | 0.234
16 | CTGCATTA | -0.0676
17 | ATCGATGC | 0.133
18 | AATAACAT | 0.164
19 | ATTAGTTG | 0.192
20 | TGCAATAA | 0.272
21 | GCCTAACC | -0.151
22 | ATTATCGG | -0.0264
23 | TATGCGAA | 0.0891
24 | CTGAGGAA | -0.0654
25 | ACAGACCG | -0.0661

Row | Sequence | PBM E-score
26 | ATAATTCG | 0.242
27 | CCTTAAAG | 0.06
28 | AAAATAAG | 0.271
29 | CAATAATA | 0.237
30 | ATCAATTC | -0.0493
31 | GTTCACAA | 0.043
32 | GTCATCCA | 0.0539
33 | GAGGCATC | -0.206
34 | GGATAATA | 0.0461
35 | CCTGCGCA | -0.158
36 | CTTAACAC | 0.114
37 | CAATTATC | 0.273
38 | AACTATAT | 0.309
39 | TATCTGCA | 0.0463
40 | TGCGTAAA | 0.132
41 | TCTAATAA | 0.167
42 | ATAATAAT | 0.26
43 | ATAAATTC | 0.153
44 | GGTTCTAA | 0.218
45 | ATTGTTAC | 0.288
46 | CCTTACTC | 0.183
47 | TGTATTAA | 0.126
48 | CTTATATA | 0.315
49 | GACAGGTC | -0.226
50 | AGCTGTAA | 0.0402

Row | Sequence | PBM E-score
51 | AAATTAGG | 0.196
52 | ACCTAGAC | -0.229
53 | CAATTAGA | 0.0631
54 | CGTGGCTC | -0.321
55 | GAGGGGCC | -0.323
56 | ATTATCAG | 0.0829
57 | ACCTCCTC | -0.145
58 | AATTACTA | 0.325
59 | AAATACAT | 0.154
60 | TAATGACA | 0.197
61 | CGATGGAC | -0.0566
62 | TATTAACA | 0.23
63 | AAGCGTTC | -0.0829
64 | ATGCGAAA | 0.13
65 | ATACGTAG | 0.0583
66 | CCAATGAG | -0.0674
67 | CTGTAATA | 0.113
68 | AACGAGGA | 0.0742
69 | GAGAAGTA | 0.0274
70 | TCGATTAA | 0.308
71 | CATATTGA | 0.0743
72 | GAAAGAGA | 0.0574
73 | CAAATTAC | 0.144
74 | CAAATGGA | -0.0854
75 | GTTAGTTA | 0.169

Row | Sequence | PBM E-score
76 | ATATCAAT | 0.268
77 | TCGGGCCA | -0.132
78 | ATTTATTG | 0.0964
79 | ATATCAAG | 0.26
80 | CAAATAAA | 0.197
81 | GTTAATGA | 0.133
82 | TACTAATA | 0.267
83 | AACAAAAG | 0.164
84 | AAAGAGGC | -0.0407
85 | GAATATCA | 0.159
86 | CGAAGTAA | 0.0985
87 | GGAATTAA | 0.233
88 | CCAGTAAC | 0.0196
89 | ATCTGGAG | -0.165
90 | GATCGACA | -0.00076
91 | ATAGGGTG | -0.123
92 | GAGGCACA | -0.0567
93 | CTCCGTGA | -0.0971
94 | ACAATCCA | 0.287
95 | CCGCATCA | -0.0944
96 | GAATATGA | 0.168
97 | ATCGCTGG | -0.223
98 | AACTTGCA | 0.108
99 | AGTGAGTG | -0.0641
100 | TCGATCCA | -0.0884

Row | Sequence | PBM E-score
101 | CGGAAATA | 0.289
102 | CTTACTTA | 0.113
103 | CCGCATGC | -0.00346
104 | CAGAATCA | 0.0924
105 | CTGGTCTA | -0.0194
106 | CTGAAATA | 0.165
107 | AAAAGGGG | -0.187
108 | GACAGCTA | -0.119
109 | TACTAAGA | 0.242
110 | GACGAAAA | 0.264
111 | GCTAATAC | 0.176
112 | TTCAAAAA | 0.0865
113 | AAGATAAA | 0.286
114 | AAATTTAC | 0.219
115 | AGTTCTAA | -0.0287
116 | CCCAACGA | -0.0115
117 | AAATCCAT | 0.29
118 | AGTCGCAC | -0.233
119 | ATCTACTA | 0.185
120 | AATTTATG | 0.252
121 | AGATGGAA | -0.0109
122 | GAAATGCC | 0.0869
123 | AAATATAG | 0.117
124 | CAACGGTA | -0.108
125 | CGTAGCTA | -0.05

Row | Sequence | PBM E-score
126 | TAAATGAA | 0.117
127 | ATTGCAGG | 0.073
128 | ATTAATTC | 0.3
129 | AAAGACAA | 0.261
130 | TATACTGA | 0.295
131 | AATTAGAT | 0.245
132 | ATCTTCTA | 0.0985
133 | TATAACAA | 0.265
134 | ATCTCTGC | 0.0777
135 | ACATTACT | 0.213
136 | CTTCACTC | 0.0393
137 | AACAGACG | -0.0301
138 | CTAGAGAG | -0.139
139 | GAAGTCGA | 0.0787
140 | ACTAAGAA | 0.205
141 | CGCGTAAG | 0.158
142 | TACTAAAA | 0.255
143 | TCGGATAA | 0.143
144 | CGCAATAA | 0.191
145 | CGCAGCGA | -0.0766
146 | ATTATTGG | 0.0681
147 | CCTAATTA | 0.136
148 | ATATTACC | 0.276
149 | ACTCCAAT | 0.0453
150 | TATTACCA | 0.196

Row | Sequence | PBM E-score
151 | CTCCTATA | -0.191
152 | ATTATTTC | 0.302
153 | AATAATAG | 0.2
154 | CACTAATA | 0.225
155 | ACATGGGT | -0.0457
156 | ATGTGAAA | 0.134
157 | AGCCGTGC | -0.233
158 | GCAAGTCC | -0.203
159 | TAAAATGA | 0.23
160 | ATATTACG | 0.412
161 | AGCCCACA | -0.117
162 | TATCAACA | 0.123
163 | ATTAATTG | 0.245
164 | ATCCGATG | 0.0814
165 | ATAAAGTC | 0.133
166 | ATATATGG | 0.259
167 | ACACATAG | -0.0796
168 | ATGAAAAA | 0.278
169 | ACTTCCGG | 0.0969
170 | CGACGTCA | 0.0828
171 | ATTACAGA | 0.11
172 | ACACATGT | 0.0237
173 | ATAAAATG | 0.276
174 | TATATATA | 0.304
175 | ATTTTCCG | 0.325

Row | Sequence | PBM E-score
176 | CATATTTC | 0.0493
177 | TTACGGAA | 0.266
178 | GCAAATAC | 0.0311
179 | GAAAAACA | 0.094
180 | CGGGCCTA | -0.255
181 | AATAATCT | 0.31
182 | GATGCGAA | 0.057
183 | CAAGGGGG | -0.226
184 | ATAATTTG | 0.294
185 | GAATAACA | 0.308
186 | GTCGACCA | -0.0665
187 | AAACTGCT | -0.156
188 | AATATGAA | 0.279
189 | GATAGATA | 0.0286
190 | GATAATAA | 0.113
191 | CCGCCACC | -0.155
192 | AAAGATCC | -0.0985
193 | ACCTATTA | 0.11
194 | ATCCCTGA | -0.0313
195 | GAACGCAC | 0.0357
196 | GCACACGC | -0.0783
197 | ACTTTATG | 0.124
198 | GTAATTAA | 0.259
199 | AGTGGTTA | 0.142
200 | TAATATGA | 0.297

Row | Sequence | PBM E-score
201 | AATCCTCC | -0.0151
202 | GAGAGCGA | -0.166
203 | GAAACGAA | 0.255
204 | GCGATCGC | 0.191
205 | ACAAATTA | 0.242
206 | GCCCAGCA | -0.301
207 | AAATATTC | 0.162
208 | ATCAATTG | 0.159
209 | ATAAAGAA | 0.26
210 | ATCTAAGG | 0.0735
211 | ATTTTTAA | 0.295
212 | AGTGCGCG | -0.0557
213 | GATTTTCA | 0.175
214 | AGTATTAC | 0.26
215 | TATGATAA | 0.228
216 | GGGTAATA | 0.0455
217 | AACGGTCG | 0.105
218 | AAAAAATG | 0.209
219 | ACAACATG | 0.136
220 | GTATAACA | 0.133
221 | AGCTGGAA | -0.178
222 | AGAGATAA | 0.169
223 | AATCGAAC | 0.107
224 | GCTGTAAC | 0.0596
